High-throughput results as filed in PubChem BioAssay.
Compounds with a hit are over-represented: about 22% of the library has one in this group of screens.
Measles CPE: compounds protecting cells from measles virus cytopathic effect, primary screen, measles RdRp inhibitor project, single point, MLSMR library, absorbance; Measles virus-infected cells, CPE protection; protection (pct of control), % at 4 µM; 140,000 tested, 1.5% active; AID 841, 2007; in the data active = protection mostly above about 24%, no sharp cut-off; inactive = mostly below about 26%
CYP2C9 activ: human CYP2C9 activators, primary screen, biochemical, luminescence | recombinant CYP2C9, luciferin-H conversion; active compounds read high; factor 1 = untreated enzyme, 0 = blocked | Cytochrome P450 2C9 (Homo sapiens), P11712 | AID 1024, 2008 | activation factor at 5 µM | 96,000 tested, 1.4% active;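 active = activation factor of 2 or more for CYP2C9 at a 5 µM dose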;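 note: 0 = sulfaphenazole-blocked wells and 1 = vehicle-only wells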
Target sequence (P11712 whole entry, looked up): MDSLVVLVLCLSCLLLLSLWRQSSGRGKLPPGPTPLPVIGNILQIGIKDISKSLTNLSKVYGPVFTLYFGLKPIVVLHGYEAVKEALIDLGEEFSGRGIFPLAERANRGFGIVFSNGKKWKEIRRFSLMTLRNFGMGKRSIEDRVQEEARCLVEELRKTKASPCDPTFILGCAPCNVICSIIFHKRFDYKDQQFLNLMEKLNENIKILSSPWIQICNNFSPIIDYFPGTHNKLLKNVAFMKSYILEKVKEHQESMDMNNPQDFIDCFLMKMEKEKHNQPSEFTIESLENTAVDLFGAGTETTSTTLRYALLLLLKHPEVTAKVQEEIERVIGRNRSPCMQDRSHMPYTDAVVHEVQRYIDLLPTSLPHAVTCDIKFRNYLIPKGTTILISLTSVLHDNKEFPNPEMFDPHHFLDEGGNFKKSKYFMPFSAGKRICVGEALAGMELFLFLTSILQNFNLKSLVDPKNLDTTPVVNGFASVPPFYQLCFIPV
CYP2C19 act: human CYP2C19 activators, primary screen, biochemical, luminescence | recombinant CYP2C19, luciferin-H EGE luminescence; active compounds read high; 0 = fully inhibited enzyme, 1 = untreated enzyme | activation factor at 5 µM | 96,000 tested, under 10 active | AID 1025, 2008;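 active = activation factor of at least 2 at 5 µM in the primary screen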;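 note: 0 = wells with 2.5 mM tranylcypromine and 1 = vehicle-only wells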
CYP2C19 inhib: blockers of cytochrome P450 2C19 activity – biochemical, luminescence, ADME assay, primary screen; CYP2C19 Supersomes, luciferin-H EGE luminescence, 30 min; AID 778, 2007; P33261; inhibition, % at 5 µM; 96,000 tested, 21% active;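 active = CYP2C19 inhibition above a set limit at 5 µM in the primary screen, cut at about 50% in these data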;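 note: plate controls were negative control wells for no effect and 2.5 mM tranylcypromine positive control for full effect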
CYP2C9 inh: blockers of cytochrome P450 2C9 activity – biochemical, luminescence, ADME assay, primary screen | CYP2C9 Supersomes, luciferin-H conversion | P11712 | 96,000 tested, 20% active | inhibition, % at 5 µM;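 active = blocking of liver enzyme CYP2C9 beyond about 50% at 5 µM, limit read from the data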
Starred values were filed as active, the others as inactive; x = not tested or not shown.

SMILES	Measles CPE	CYP2C9 activ	CYP2C19 act	CYP2C19 inhib	CYP2C9 inh
Cc1cc(-c2csc(NC(=O)c3ccc(C#N)cc3)n2)c(C)n1Cc1ccccc1	12.6	x	x	x	x
Cc1ccc(NC(=O)c2cc(-c3cccc(O)c3)on2)cc1C	16.5	2.9*	0.8	19.7	-187.5
CCc1ccc2[nH]c(=O)c(CN(CCN3CCOCC3)C(=O)Nc3ccccc3F)cc2c1	22.9	0.5	0.5	49.7	51.9*
C=CCNc1ncnc2c1cnn2-c1ccc(Cl)cc1	8.8	0.8	1	2.4	21.0
CNC(=O)C1CC(=O)N(CCCc2ccccc2)C(=Nc2ccccc2)S1 (stereo not drawn)	32.8	0.4	0.4	64.6*	56.3*
Cc1cc(C)cc(-n2c(C)cc(C(=O)CSc3nnnn3C)c2C)c1	7.8	0.4	0.4	61.3*	64.3*
Cc1ncsc1C(=O)N1N=C2/C(=C/c3ccc(N4CCOCC4)cc3)CCCC2C1c1ccc(N2CCOCC2)cc1 (stereo not drawn)	x	1.1	1	-3.9	-5.4
O=C(COc1ccc(Cl)cc1)NCCCn1ccnc1	6.8	0.1	0	99.4*	90.2*
O=C(COC(=O)c1cccs1)Nc1ccccc1	8.1	0.9	0.4	56.7*	14.5
O=C1Nc2cc(Cl)c(Cl)cc2N(O)N1c1ccccc1	17.6	0.9	1	0.6	9.5
CCOC(=O)C1=C(C)N=C2SC(C)C(=O)N2C1c1ccc(OC(C)=O)c(OC)c1 (stereo not drawn)	4.5	x	x	x	x
O=C(c1ccccc1F)N1CCN(CC2CC3C=CC2C3)CC1 (stereo not drawn)	8.9	0.9	0.3	68.8*	5.9
O=C(NCc1ccco1)c1sc2cc(Cl)ccc2c1Cl	16.0	x	x	x	x
Cc1c(O)ccc(/C(Cc2ccc3ccccc3n2)=N\O)c1O	3.8	0.1	0.3	66.5*	88.5*
CC(=O)NC(=S)Nc1sc2c(c1C#N)CCCCC2	14.9	x	x	x	x
CCn1c(=O)cc(SCC(=O)N2CCN(C(=O)c3ccco3)CC2)c2ccccc21	5.0	1	0.9	9.2	4.7
CCn1c(SCC(=O)c2ccc(O)c(O)c2)nnc1-c1ccccc1OC	11.0	1.3	0.3	67.3*	-28.2
CCOC(=O)C(NC(=O)c1cccc(Cl)c1)(Nc1sc2c(c1C(N)=O)CCC2)C(F)(F)F (stereo not drawn)	12.1	x	x	x	x
COc1cc2nc(SCC(=O)NCCc3ccccc3)n(Cc3ccco3)c(=O)c2cc1OC	5.5	0	0.3	65.8*	95.9*
Cc1ccccc1N(C)C(=O)c1coc(=O)c2ccccc12	10.8	1.1	0.8	22.4	-14.3
O=[N+]([O-])c1cc(C(F)(F)F)ccc1NCCc1c[nH]c2ccc(O)cc12	20.3	0.3	1	4.0	74.8*
O=C(CCN1CCN(Cc2ccccc2)CC1)Nc1cccc(Cl)c1	13.5	0.5	0.6	39.1	54.1*
O=[N+]([O-])c1ccc(Oc2ccc(F)cc2)c2ccncc12	7.2	0.5	0.2	83.5*	49.8
CC(C)c1nnc(NC(=O)CN2C(=O)c3ccccc3C2=O)s1	4.7	0.8	1	2.5	16.3
O=C(O)c1cc(Cl)c(Cl)cc1C(=O)N1CCCC1	0.5	1.2	1.2	-18.4	-22.5
SMILES	Measles CPE	CYP2C9 activ	CYP2C19 act	CYP2C19 inhib	CYP2C9 inh
O=C(c1cc(Cl)ccc1Cl)N1CCN(c2ccccn2)CC1	8.5	0.1	0.1	94.1*	92.1*
COc1ccc(C(CC(=O)O)NC(=O)Cc2ccccc2)cc1OC (stereo not drawn)	1.2	x	x	x	x
CN=C1SC(CC(=O)Nc2sc(C)c(C)c2C(=O)OC)C(=O)N1C (stereo not drawn)	2.2	0.4	0.5	48.0	57.6*
O=C(O)CCC(=O)N1CCN(c2ccc(C(=O)c3ccc(F)cc3)cc2)CC1	13.8	1.1	1	2.6	-5.8
CCc1cc[n+](/C(C(=S)Nc2cccc(C)c2)=C(/[O-])c2ccc(C)c([N+](=O)[O-])c2)cc1	6.5	x	x	x	x
CCN(CC)CCCNC(=O)Cn1ncc2c(=O)oc3ccc(C)cc3c21	13.5	0.9	1	3.1	8.1
Cc1ccc(C2CCN(C(=O)Nc3ccccc3)C2)cc1 (stereo not drawn)	10.4	0.7	0.4	60.5*	30.5
CCn1nc(C)c(NC(=O)CC23CC4CC(CC(C4)C2)C3)c1C	9.3	x	x	x	x
c1nc(NC2CCCC2)c2[nH]cnc2n1	14.3	0.9	1	-1.0	13.5
Brc1ccc(-c2nc(N/N=C/c3cccnc3)c3ccccc3n2)cc1	9.9	0.4	0.6	43.1	64.0*
Cc1ccc(S(=O)(=O)NC(CN2CCOCC2)=NCCNS(=O)(=O)c2ccccc2)cc1	9.9	0.5	0.7	28.8	52.2*
COc1cc2cc(CN(CCCO)S(=O)(=O)c3ccccc3)c(=O)[nH]c2cc1OC	43.0	0.9	1.1	-6.1	8.6
COc1ccc(C2(O)CC3CCC(C2)N3c2nc(C)cc(C)c2C#N)cc1 (stereo not drawn)	7.8	0.4	0.6	41.2	58.7*
COc1ccc2c(Cl)c(-c3nnc(SCC(=O)c4ccccc4)n3C)sc2c1	19.4	0.9	0.9	9.5	10.9
O=C(Nc1ccccc1)N(CCN1CCOCC1)Cc1cccc(Cl)c1	13.7	0.2	0.2	79.4*	84.4*
Cc1ccc(NCC(=O)N/N=C/c2cc3ccccc3nc2Cl)cc1	7.8	0.5	0.7	29.8	53.7*
Cc1ccc(C2=NN(C(=S)Nc3ccccc3)C(c3ccco3)C2)cc1 (stereo not drawn)	1.1	0.5	0.8	23.7	52.2*
COCCNC(=O)c1onc(CSc2ccc(Cl)cc2)c1C(=O)O	10.9	0.8	0.6	43.2	22.8
Cc1ccc(S(=O)(=O)CC2CSc3nc4ccccc4n32)cc1 (stereo not drawn)	4.2	0.5	0.3	67.9*	53.7*
CN(CC(=O)Nc1cc([N+](=O)[O-])ccc1Cl)Cc1ccc(Br)cc1	2.5	x	x	x	x
CCc1cccc2c(C#N)cn(CC(=O)NCCOC)c12	3.4	1	0.7	32.6	0.7
COC(=O)c1ccccc1NC(=O)CSCC(=O)Nc1ccccc1	5.3	0.7	0.5	53.4*	33.6
Fc1ccc(Cl)cc1/C=N/n1cnnc1SCc1ccccc1	10.3	0.9	0.3	66.0*	8.8
O=S(=O)(c1ccc(Cl)cc1)N1CCCC1c1nc(-c2cccc(Cl)c2)no1 (stereo not drawn)	4.0	0.7	0.9	6.7	25.8
O=S(=O)(N1CCCCCC1)N1CCN(S(=O)(=O)N2CCOCC2)CC1	26.5	0.9	0.9	8.6	9.1
SMILES	Measles CPE	CYP2C9 activ	CYP2C19 act	CYP2C19 inhib	CYP2C9 inh
COc1ccc(C(=O)NC(=S)NCc2ccccc2)cc1	3.0	1	1	4.4	-3.2
CCOc1ccc(CCNC(=O)c2cc3sc(Cl)cc3n2C)cc1OCC	15.7	1	0.9	14.3	2.5
CSc1nsc(SC)c1NC(=O)OCCc1ccccn1	5.2	0.6	0	95.1*	35.2
Cc1ccc(-c2noc(CNc3ccccc3)n2)cc1	18.4	x	x	x	x
CC1(C)Cc2c(c(-c3ccco3)nc3sc4c(NCC5CCCO5)ncnc4c23)CO1 (stereo not drawn)	12.3	x	x	x	x
O=C(N1CCOCC1)C12CC3CC(C1)CC(C(=O)N1CCOCC1)(C3)C2	42.2	0.9	0.7	34.7	6.1
